Test results taken from PubChem BioAssay (NCI).
The panel holds about 83,000 compounds, 20% with a hit somewhere; the sample as a whole holds those more often.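 96-well plates, one dose, 48 hours. Percent growth reported; active if below 10.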 Values without a mark were called inactive. Activity calls are given as the source filed them.

What follows are molecules tested on RXF 393 renal (assay: NCI-60 one-dose screen, 48 h (100 = growth as untreated, 0 = no growth, -100 = all killed)). Conditions: 10 µM unless noted.
With `O=C(CSc1nccc(=O)[nH]1)Nc1ccc(-c2nc3ccccc3[nH]2)cc1` the growth was 128%.
In the case of `N[C@@H](Cc1cn(-c2ccnc3ccccc23)nn1)C(=O)O`, the growth is reported as 121%.
`CCOC(=O)c1c(Nc2ccccc2)nn2c(N)c(C#N)c(-c3ccc(F)cc3)nc12` showed a growth of 84.9%.
With `O=C(N/N=C/c1ccc([N+](=O)[O-])o1)c1[nH]c2ccc(Br)cc2c1-c1ccccc1` the growth was 50.1%.
For `CN(C)CCCNc1c2ccc(Cl)cc2nc2c1oc1ccc(Cl)cc12`, the growth was -80.8% (active).
`Cc1c(NC(=O)CSc2nc3sc4c(c3c(=O)n2-c2ccc(Cl)cc2)CCCC4)c(=O)n(-c2ccccc2)n1C` showed a growth of 104%.
In the case of `CC(C)(C)Nc1nc2c(OCCc3ccccc3)cccn2c1-c1ccc(Cl)cc1`, the growth is reported as -15.3% (active).
`CN(C)CCCNc1c2ccc(Cl)cc2nc2c1oc1ccccc12` was tested, and the growth was -68.1% (active).
For `COc1ccccc1C(=O)CSc1nc(Nc2ccc(S(N)(=O)=O)cc2)c2ccccc2n1`, the growth was 97.1%.
In the case of `COc1ccccc1/C=C/C=N/NC1=NC2C(S1)N(C)C(=O)N2C` (stereo unspecified), the growth is reported as -20.8% (active).
With `COc1cccc(N2CCN(c3ncnc4c3[nH]c3ccc(F)cc34)C[C@@H]2C)c1` the growth was -27.1% (active).
In the case of `O=C(CSc1nnc(-c2ccc3nc(-c4ccc(Cl)cc4)[nH]c3c2)o1)Nc1ccc(C(=O)/C=C/c2ccc(Cl)cc2)cc1`, the growth is reported as 104%.
`Cc1nc2cnc(N)c(C#Cc3cncc(C(=O)Nc4ccc(Cl)c(C(F)(F)F)c4)c3)c2nc1C` was tested, and the growth was -18% (active).
`Cc1ccc(C(=O)Nc2cccc(C(F)(F)F)c2)cc1Nc1nc(-c2cnccn2)nc2c1cnn2C` was tested, and the growth was 78%.
In the case of `CC(=O)Oc1ccccc1C(=O)Nc1cc(C(C)C)ccc1C`, the growth is reported as -2.41% (active).
`COc1ccc(/C=N/NC(=O)c2[nH]c3ccc(Br)cc3c2-c2ccccc2)s1` was tested, and the growth was 80.9%.
For `O=C(CN1C(=O)/C(=C/c2ccccc2)SC1=S)N1CCOCC1`, the growth was 105%.
`COc1ccc(-c2nc3ccc(-c4nnc(SCC(=O)Nc5ccc(C(=O)/C=C/c6ccc(Cl)cc6)cc5)o4)cc3[nH]2)cc1OC` gave a growth of 106%.
`CN1C(=S)N(C)C2C1NN=C1SC(c3ccccc3)=CC(=O)N12` (stereo unspecified) gave a growth of 97.8%.
`CN(C)c1ccc(/C=C2\Cc3c(F)ccc(Br)c3C2=O)cc1` was tested, and the growth was 108%.
Molecule `CN(C)S(=O)(=O)c1oc(-c2ccccc2)nc1C#N` has a growth of 39%.
`CC(C)(C)OC(=O)N1C(=O)c2c(c3c4ccccc4[nH]c3c3ccc4ccccc4c23)C1=O` gave a growth of 59%.
`Cc1[nH]nc2ncc(C#Cc3cncc(C(=O)Nc4ccc(CN5CCN(C)CC5)c(C(F)(F)F)c4)c3)cc12` was tested, and the growth was -12.8% (active).
For `C#Cc1nc(C2=C(C)C(=N\O)/C(=N/O)C2)cs1`, the growth was 104%.
In the case of `O=c1[nH]c2ccccc2cc1CSc1ccccc1Nc1nccc(-c2ccc(C(F)(F)F)cc2)n1`, the growth is reported as 2.21% (active).
`COC1CCN(Cc2ccc3c(NNC(=O)c4cnccn4)nc4cc(F)ccc4n23)C1` (stereo unspecified) was tested, and the growth was 37.9%.
For `O=C(CN1CCOCC1)NNc1ncnc2ccccc12`, the growth was -39.7% (active).
In the case of `Cn1c(SCC(=O)Nc2ccc(-c3nc4ccc([N+](=O)[O-])cc4[nH]3)cc2)nc2ccccc2c1=O`, the growth is reported as 73.1%.
In the case of `O=C(CSc1nc2sc3c(c2c(=O)n1-c1ccc(Cl)cc1)CCCC3)N/N=C/c1ccc(F)cc1`, the growth is reported as 118%.
With `O=c1/c(=C\c2ccc(-c3ccccc3)o2)sc2nc(-c3ccccc3)nn12` the growth was 115%.
For `COC(=O)C1CCCN(S(=O)(=O)/N=C2\NC(=O)NC2=C(Cl)Cl)C1` (stereo unspecified), the growth was 121%.
Molecule `Clc1ccc2c(NCCCN3CCOCC3)c3oc4ccc(Cl)cc4c3nc2c1` has a growth of 22.2%.
With `N#Cc1nc(-c2ccccc2)oc1N1CC[C@@H](CO)C1` the growth was 118%.
For `O=C(c1ccc(O)cc1)C1[C@H](c2ccc(Cl)cc2)[C@@H](c2ccccc2)NC12C(=O)Nc1ccc(Cl)cc12` (stereo partly specified), the growth was 27.7%.
`COc1cccc(OC)c1-c1nnn(C)c1C(=S)N1CCN(c2ccc([N+](=O)[O-])cc2Cl)CC1` showed a growth of 82.4%.
Work on `CCCC(=O)NC(c1cccc(N(C)C)c1)c1cc(C)c2cccnc2c1O` (stereo unspecified) yielded a growth of 82.1%.
For `CC(=O)Oc1ccccc1C(=O)Nc1ccc(C(=O)/C=C/c2ccncc2)cc1`, the growth was -4.73% (active).
With `C#Cc1nc(C2=C(C)C(OC(=O)CCC(=O)O)CC2)cs1` (stereo unspecified) the growth was 113%.

These molecules were tested on SF-268 CNS in the same assay as above. Conditions: 10 µM unless noted.
With `O=C(CSc1nccc(=O)[nH]1)Nc1ccc(-c2nc3ccccc3[nH]2)cc1` the growth was 115%.
`N[C@@H](Cc1cn(-c2ccnc3ccccc23)nn1)C(=O)O` gave a growth of 103%.
`CCOC(=O)c1c(Nc2ccccc2)nn2c(N)c(C#N)c(-c3ccc(F)cc3)nc12` was tested, and the growth was 85.6%.
`O=C(N/N=C/c1ccc([N+](=O)[O-])o1)c1[nH]c2ccc(Br)cc2c1-c1ccccc1` gave a growth of 24.8%.
In the case of `CN(C)CCCNc1c2ccc(Cl)cc2nc2c1oc1ccc(Cl)cc12`, the growth is reported as 43.8%.
`Cc1c(NC(=O)CSc2nc3sc4c(c3c(=O)n2-c2ccc(Cl)cc2)CCCC4)c(=O)n(-c2ccccc2)n1C` showed a growth of 80.3%.
For `CC(C)(C)Nc1nc2c(OCCc3ccccc3)cccn2c1-c1ccc(Cl)cc1`, the growth was 45.5%.
Work on `CN(C)CCCNc1c2ccc(Cl)cc2nc2c1oc1ccccc12` yielded a growth of 23%.
Molecule `COc1ccccc1C(=O)CSc1nc(Nc2ccc(S(N)(=O)=O)cc2)c2ccccc2n1` has a growth of 89.9%.
With `COc1ccccc1/C=C/C=N/NC1=NC2C(S1)N(C)C(=O)N2C` (stereo unspecified) the growth was 52%.
With `COc1cccc(N2CCN(c3ncnc4c3[nH]c3ccc(F)cc34)C[C@@H]2C)c1` the growth was -1.64% (active).
Work on `O=C(CSc1nnc(-c2ccc3nc(-c4ccc(Cl)cc4)[nH]c3c2)o1)Nc1ccc(C(=O)/C=C/c2ccc(Cl)cc2)cc1` yielded a growth of 99.9%.
`Cc1nc2cnc(N)c(C#Cc3cncc(C(=O)Nc4ccc(Cl)c(C(F)(F)F)c4)c3)c2nc1C` was tested, and the growth was 52.6%.
`Cc1ccc(C(=O)Nc2cccc(C(F)(F)F)c2)cc1Nc1nc(-c2cnccn2)nc2c1cnn2C` gave a growth of 81.8%.
Molecule `CC(=O)Oc1ccccc1C(=O)Nc1cc(C(C)C)ccc1C` has a growth of 19.8%.
With `COc1ccc(/C=N/NC(=O)c2[nH]c3ccc(Br)cc3c2-c2ccccc2)s1` the growth was 39.7%.
With `O=C(CN1C(=O)/C(=C/c2ccccc2)SC1=S)N1CCOCC1` the growth was 102%.
For `COc1ccc(-c2nc3ccc(-c4nnc(SCC(=O)Nc5ccc(C(=O)/C=C/c6ccc(Cl)cc6)cc5)o4)cc3[nH]2)cc1OC`, the growth was 106%.
`CN1C(=S)N(C)C2C1NN=C1SC(c3ccccc3)=CC(=O)N12` (stereo unspecified) showed a growth of 108%.
`CN(C)c1ccc(/C=C2\Cc3c(F)ccc(Br)c3C2=O)cc1` gave a growth of 101%.
In the case of `CN(C)S(=O)(=O)c1oc(-c2ccccc2)nc1C#N`, the growth is reported as 116%.
With `CC(C)(C)OC(=O)N1C(=O)c2c(c3c4ccccc4[nH]c3c3ccc4ccccc4c23)C1=O` the growth was 63.3%.
Molecule `Cc1[nH]nc2ncc(C#Cc3cncc(C(=O)Nc4ccc(CN5CCN(C)CC5)c(C(F)(F)F)c4)c3)cc12` has a growth of 21.2%.
`C#Cc1nc(C2=C(C)C(=N\O)/C(=N/O)C2)cs1` showed a growth of 86.1%.
With `O=c1[nH]c2ccccc2cc1CSc1ccccc1Nc1nccc(-c2ccc(C(F)(F)F)cc2)n1` the growth was 70.4%.
Work on `COC1CCN(Cc2ccc3c(NNC(=O)c4cnccn4)nc4cc(F)ccc4n23)C1` (stereo unspecified) yielded a growth of 35.8%.
Work on `O=C(CN1CCOCC1)NNc1ncnc2ccccc12` yielded a growth of 97.4%.
In the case of `Cn1c(SCC(=O)Nc2ccc(-c3nc4ccc([N+](=O)[O-])cc4[nH]3)cc2)nc2ccccc2c1=O`, the growth is reported as 83.3%.
For `O=C(CSc1nc2sc3c(c2c(=O)n1-c1ccc(Cl)cc1)CCCC3)N/N=C/c1ccc(F)cc1`, the growth was 102%.
`O=c1/c(=C\c2ccc(-c3ccccc3)o2)sc2nc(-c3ccccc3)nn12` gave a growth of 96.8%.
Work on `COC(=O)C1CCCN(S(=O)(=O)/N=C2\NC(=O)NC2=C(Cl)Cl)C1` (stereo unspecified) yielded a growth of 106%.
`Clc1ccc2c(NCCCN3CCOCC3)c3oc4ccc(Cl)cc4c3nc2c1` was tested, and the growth was 68.5%.
In the case of `N#Cc1nc(-c2ccccc2)oc1N1CC[C@@H](CO)C1`, the growth is reported as 105%.
`O=C(c1ccc(O)cc1)C1[C@H](c2ccc(Cl)cc2)[C@@H](c2ccccc2)NC12C(=O)Nc1ccc(Cl)cc12` (stereo partly specified) gave a growth of 37.7%.
Molecule `COc1cccc(OC)c1-c1nnn(C)c1C(=S)N1CCN(c2ccc([N+](=O)[O-])cc2Cl)CC1` has a growth of 98.9%.
With `CCCC(=O)NC(c1cccc(N(C)C)c1)c1cc(C)c2cccnc2c1O` (stereo unspecified) the growth was 55.1%.
For `CC(=O)Oc1ccccc1C(=O)Nc1ccc(C(=O)/C=C/c2ccncc2)cc1`, the growth was 85.5%.
Work on `C#Cc1nc(C2=C(C)C(OC(=O)CCC(=O)O)CC2)cs1` (stereo unspecified) yielded a growth of 99.9%.
